Each structure is given as a SMILES string. Active and inactive are the calls of the source. The calls were made as follows: active = hit-call score of the fitted dose curve at least 0.9, where 1 is the maximum; inactive = score below 0.9.

Common to all, as to details: mRNA level, 48 h; actives raise or lower the signal
Read-out in one assay: BCL2L11 (gene 10018)
Kind of assay: LTEA_HepaRG_BCL2L11: Life Technologies and Expression Analysis (LTEA) Assay for Bcl-2 (BCL2L11) gene using HepaRG (AID 2283473). In short, it runs like this:
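HepaRG, 48 h exposure, 8-pt half-log series from 100 uM in 0.5% DMSO, duplicates; qRT-PCR (Fluidigm TaqMan) for BCL2L11, housekeeping-normalized; bidirectional curve fit relative to DMSO baseline.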

Read-out in assay [1]: Apolipoprotein A-V (APOA5) gene, APOA5 (gene 116519)
The experiment in a line: LTEA_HepaRG_APOA5: Life Technologies and Expression Analysis (LTEA) Assay for Apolipoprotein A-V (APOA5) gene using HepaRG (AID 2283474). The method, boiled down:
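HepaRG, 48 h chemical exposure in serum-free induction medium, 8-pt half-log series (top 100 uM), 0.5% DMSO vehicle, duplicates. Readout: APOA5 mRNA by qRT-PCR, housekeeping-normalized; bidirectional fit vs DMSO baseline.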

Read-out in assay [2]: Apoptosis regulator Bcl-2 (Homo sapiens) (UniProt P10415)
Kind of assay: LTEA_HepaRG_BCL2: Life Technologies and Expression Analysis (LTEA) Assay for Bcl-2 gene using HepaRG (AID 2283475). The method, boiled down: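 qRT-PCR of BCL2 transcript, normalized to three housekeeping genes (ACTB, GAPDH, POLR2A), after 48 h chemical exposure of HepaRG cells; concentrations top 100 uM with half-log dilutions, 0.5% DMSO vehicle, duplicates; changes up or down fitted relative to vehicle.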

Read-out in assay [3]: Bcl-2 (BID) gene, BID (gene 637)
Kind of assay: LTEA_HepaRG_BID: Life Technologies and Expression Analysis (LTEA) Assay for Bcl-2 (BID) gene using HepaRG (AID 2283476). The method, boiled down:
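Duplicate 48 h treatments of HepaRG cells in serum-free induction medium spanned 100 uM downward in half-log steps, 0.5% DMSO. Transcript change quantified by qRT-PCR against three housekeeping genes, fitted up or down versus DMSO.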

Read-out in another assay: Caspase-3 (Homo sapiens) (UniProt P42574)
The experiment in a line: LTEA_HepaRG_CASP3: Life Technologies and Expression Analysis (LTEA) Assay for cysteine-aspartic acid protease (CASP3) using HepaRG (AID 2283477). The method, boiled down: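 HepaRG, 48 h exposure, 8 conc. (top 100 uM, half-log steps, duplicate), 0.5% DMSO vehicle; qRT-PCR of CASP3 transcript, housekeeping-normalised (ACTB/GAPDH/POLR2A); bidirectional curve fit vs DMSO baseline.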

Read-out in assay [4]: Cytochrome P450 (CYP24A1), CYP24A1 (gene 1591)
Kind of assay: LTEA_HepaRG_CYP24A1: Life Technologies and Expression Analysis (LTEA) Assay for Cytochrome P450 (CYP24A1) using HepaRG (AID 2283478). In short, it runs like this: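 qRT-PCR read-out: CYP24A1 transcript levels normalized to three housekeeping genes, bidirectional curve fits against 0.5% DMSO baseline. Human HepaRG cells treated 48 h with chemicals at eight concentrations from 100 uM in half-log steps.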

Read-out in assay [5]: Cytochrome P450 (CYP1A2), CYP1A2 (gene 1544)
The experiment in a line: LTEA_HepaRG_CYP1A2: Life Technologies and Expression Analysis (LTEA) Assay for Cytochrome P450 (CYP1A2) using HepaRG (AID 2283479). The method, boiled down: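 HepaRG, 48 h exposure, top 100 uM, half-log 8-pt, 0.5% DMSO vehicle, duplicates. Readout: TaqMan qRT-PCR of CYP1A2 mRNA, housekeeping-normalized (ACTB/GAPDH/POLR2A). Gain/loss fit relative to DMSO baseline.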

Read-out in assay [6]: cysteine-aspartic acid protease (CASP8), CASP8 (gene 841)
The experiment in a line: LTEA_HepaRG_CASP8: Life Technologies and Expression Analysis (LTEA) Assay for cysteine-aspartic acid protease (CASP8) using HepaRG (AID 2283480). The method, boiled down:
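Concentration-response in duplicate up to 100 uM (half-log steps, 0.5% DMSO) on differentiated HepaRG cultures for 48 h. Expression change of CASP8 mRNA is determined by TaqMan qRT-PCR with housekeeping-gene normalization.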

Read-out in assay [7]: Cytochrome P450 (CYP2B6), CYP2B6 (gene 1555)
Kind of assay: LTEA_HepaRG_CYP2B6: Life Technologies and Expression Analysis (LTEA) Assay for Cytochrome P450 (CYP2B6) using HepaRG (AID 2283481). The method, boiled down: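 Read-out is CYP2B6 mRNA by TaqMan qRT-PCR, normalized to three housekeeping genes and fitted bidirectionally against 0.5% DMSO baseline. Human HepaRG cells received test chemicals for 48 h, top concentration 100 uM, half-log dilutions.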

Read-out in assay [8]: Cytochrome P450 2C19 (Homo sapiens) (UniProt P33261)
Kind of assay: LTEA_HepaRG_CYP2C19: Life Technologies and Expression Analysis (LTEA) Assay for CYP2C19 using HepaRG (AID 2283482). In short, it runs like this: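 HepaRG, 48 h chemical exposure, 8-pt half-log series from 100 uM in 0.5% DMSO, duplicates. Readout: CYP2C19 mRNA by TaqMan qRT-PCR, housekeeping-normalized. Bidirectional fit vs DMSO baseline; phenobarbital 1mM as induction control.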

Read-out in a further assay: CYP2C8 (gene 1558)
The experiment in a line: LTEA_HepaRG_CYP2C8: Life Technologies and Expression Analysis (LTEA) Assay for CYP2C8 using HepaRG (AID 2283483). The method, boiled down: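 This is a transcriptional endpoint in HepaRG cultures: 48 h exposure, highest concentration 100 uM. CYP2C8 mRNA is quantified by TaqMan qRT-PCR.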

Read-out in the next assay: CYP2C9 (gene 1559)
The experiment in a line: LTEA_HepaRG_CYP2C9: Life Technologies and Expression Analysis (LTEA) Assay for CYP2C9 using HepaRG (AID 2283484). In short, it runs like this: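 Eight-point concentration-response (highest 100 uM, half-log dilutions) in HepaRG cells for 48 h; CYP2C9 expression by qRT-PCR normalized to ACTB, GAPDH, POLR2A. Bidirectional fit, DMSO baseline.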

Read-out in another assay: CYP2E1 (gene 1571)
The experiment in a line: LTEA_HepaRG_CYP2E1: Life Technologies and Expression Analysis (LTEA) Assay for CYP2E1 using HepaRG (AID 2283485). The method, boiled down:
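CYP2E1 transcript measured by Fluidigm qRT-PCR against three housekeeping genes in human HepaRG cells treated 48 h (top 100 uM, half-log steps, 0.5% DMSO vehicle). Gain or loss fitted relative to DMSO baseline.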

Read-out in a further assay: CYP4A11 (gene 1579)
Kind of assay: LTEA_HepaRG_CYP4A11: Life Technologies and Expression Analysis (LTEA) Assay for CYP4A11 using HepaRG (AID 2283486). The method, boiled down: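 CYP4A11 transcript levels were quantified by TaqMan qRT-PCR after HepaRG human liver cells were treated for 48 hours with test chemicals (top 100 uM, half-log dilutions, 0.5% DMSO). Gain or loss of signal was fitted relative to DMSO.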

Read-out in assay [9]: Cytochrome P450 3A4 (Homo sapiens) (UniProt P08684)
Kind of assay: LTEA_HepaRG_CYP3A4: Life Technologies and Expression Analysis (LTEA) Assay for CYP3A4 using HepaRG (AID 2283487). In short, it runs like this: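 Differentiated HepaRG cells in serum-free induction medium exposed in duplicate for 48 h to 8 half-log concentrations up to 100 uM in 0.5% DMSO. CYP3A4 mRNA measured by qRT-PCR normalized to ACTB, GAPDH and POLR2A; bidirectional fit versus DMSO.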

Read-out in assay [10]: DNA damage-inducible transcript 3 (DDIT3), DDIT3 (gene 1649)
The experiment in a line: LTEA_HepaRG_DDIT3: Life Technologies and Expression Analysis (LTEA) Assay for DNA damage-inducible transcript 3 (DDIT3) using HepaRG (AID 2283488). In short, it runs like this:
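DDIT3 transcript was quantified by qRT-PCR with ACTB/GAPDH/POLR2A normalization after 48 h chemical treatment of differentiated HepaRG cells in 0.5% DMSO. Dosing was eight-point, half-log, top 100 uM, duplicate wells. Curves fitted bidirectionally versus DMSO.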

Read-out in assay [11]: Pro-epidermal growth factor (Homo sapiens) (UniProt P01133)
Kind of assay: LTEA_HepaRG_EGF: Life Technologies and Expression Analysis (LTEA) Assay for Epidermal growth factor (EGF) using HepaRG (AID 2283489). In short, it runs like this: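 qRT-PCR readout of EGF transcript after 48 h chemical exposure of HepaRG cells; eight concentrations from 100 uM down in half-log steps, duplicate wells, 0.5% DMSO vehicle. Bidirectional curve fitting against DMSO baseline.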

Read-out in assay [12]: Early growth response protein 1 (EGR1) transcription factor, EGR1 (gene 1958)
The experiment in a line: LTEA_HepaRG_EGR1: Life Technologies and Expression Analysis (LTEA) Assay for Early growth response protein 1 (EGR1) transcription factor using HepaRG (AID 2283490). In short, it runs like this:
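EGR1 expression change in human HepaRG after 48 h chemical exposure, assessed by housekeeping-normalized qRT-PCR; concentration-response up to 100 uM, fitted in both directions against DMSO controls.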

Read-out in assay [13]: Ezrin (EZR), EZR (gene 7430)
The experiment in a line: LTEA_HepaRG_EZR: Life Technologies and Expression Analysis (LTEA) Assay for Ezrin (EZR) using HepaRG (AID 2283491). The method, boiled down:
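Differentiated human HepaRG cells, 48 h after plating, were exposed in serum-free induction medium for 48 hours to eight half-log concentrations up to 100 uM in 0.5% DMSO. EZR mRNA was measured by TaqMan qRT-PCR, normalized to ACTB, GAPDH and POLR2A, and fitted bidirectionally against DMSO.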

Read-out in assay [14]: Cytochrome P450 3A7 (Homo sapiens) (UniProt P24462)
The experiment in a line: LTEA_HepaRG_CYP3A7: Life Technologies and Expression Analysis (LTEA) Assay for CYP3A7 using HepaRG (AID 2283492). In short, it runs like this:
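CYP3A7 transcript levels were read by TaqMan qRT-PCR on Fluidigm arrays after 48 h chemical exposure of human HepaRG cells, with housekeeping-gene normalisation. Eight half-log concentrations up to 100 uM in 0.5% DMSO were tested in duplicate.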

Caspase-3 (Homo sapiens), sequence (P42574 whole entry, looked up): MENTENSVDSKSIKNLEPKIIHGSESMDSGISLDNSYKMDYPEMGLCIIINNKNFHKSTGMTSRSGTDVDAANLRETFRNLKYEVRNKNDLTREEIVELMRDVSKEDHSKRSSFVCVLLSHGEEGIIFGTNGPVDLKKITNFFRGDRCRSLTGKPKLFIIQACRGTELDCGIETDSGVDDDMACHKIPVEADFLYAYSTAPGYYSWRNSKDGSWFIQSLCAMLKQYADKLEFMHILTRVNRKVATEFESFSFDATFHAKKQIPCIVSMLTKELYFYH
Cytochrome P450 3A4 (Homo sapiens), sequence (P08684 whole entry, looked up): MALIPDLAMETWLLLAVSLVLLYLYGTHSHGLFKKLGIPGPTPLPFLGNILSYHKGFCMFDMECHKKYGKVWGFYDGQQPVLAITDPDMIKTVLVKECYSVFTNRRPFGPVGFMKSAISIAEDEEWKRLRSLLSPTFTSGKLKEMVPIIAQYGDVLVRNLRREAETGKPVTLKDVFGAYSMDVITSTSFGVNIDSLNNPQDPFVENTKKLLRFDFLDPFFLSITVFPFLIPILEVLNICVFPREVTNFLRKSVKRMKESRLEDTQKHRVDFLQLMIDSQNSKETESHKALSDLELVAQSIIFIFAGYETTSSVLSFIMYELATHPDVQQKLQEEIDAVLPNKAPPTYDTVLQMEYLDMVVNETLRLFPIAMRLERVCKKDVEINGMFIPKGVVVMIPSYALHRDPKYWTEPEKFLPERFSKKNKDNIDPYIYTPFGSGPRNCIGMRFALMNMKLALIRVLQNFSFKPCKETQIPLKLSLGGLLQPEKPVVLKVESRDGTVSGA
Cytochrome P450 3A7 (Homo sapiens), sequence (P24462 whole entry, looked up): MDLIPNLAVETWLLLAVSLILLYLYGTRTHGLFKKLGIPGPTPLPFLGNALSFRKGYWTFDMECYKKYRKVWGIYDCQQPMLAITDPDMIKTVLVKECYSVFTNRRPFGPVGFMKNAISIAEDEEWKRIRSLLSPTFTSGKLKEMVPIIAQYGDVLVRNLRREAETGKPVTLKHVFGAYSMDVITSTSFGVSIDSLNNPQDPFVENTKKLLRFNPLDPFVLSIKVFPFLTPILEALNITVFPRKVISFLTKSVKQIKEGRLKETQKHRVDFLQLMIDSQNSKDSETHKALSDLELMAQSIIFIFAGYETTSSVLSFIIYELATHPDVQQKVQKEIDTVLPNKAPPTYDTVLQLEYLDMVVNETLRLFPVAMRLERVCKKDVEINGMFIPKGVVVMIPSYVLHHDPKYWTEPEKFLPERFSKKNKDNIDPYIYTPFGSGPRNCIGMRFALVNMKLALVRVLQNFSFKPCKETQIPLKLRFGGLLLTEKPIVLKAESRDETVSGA
Cytochrome P450 2C19 (Homo sapiens), sequence (P33261 whole entry, looked up): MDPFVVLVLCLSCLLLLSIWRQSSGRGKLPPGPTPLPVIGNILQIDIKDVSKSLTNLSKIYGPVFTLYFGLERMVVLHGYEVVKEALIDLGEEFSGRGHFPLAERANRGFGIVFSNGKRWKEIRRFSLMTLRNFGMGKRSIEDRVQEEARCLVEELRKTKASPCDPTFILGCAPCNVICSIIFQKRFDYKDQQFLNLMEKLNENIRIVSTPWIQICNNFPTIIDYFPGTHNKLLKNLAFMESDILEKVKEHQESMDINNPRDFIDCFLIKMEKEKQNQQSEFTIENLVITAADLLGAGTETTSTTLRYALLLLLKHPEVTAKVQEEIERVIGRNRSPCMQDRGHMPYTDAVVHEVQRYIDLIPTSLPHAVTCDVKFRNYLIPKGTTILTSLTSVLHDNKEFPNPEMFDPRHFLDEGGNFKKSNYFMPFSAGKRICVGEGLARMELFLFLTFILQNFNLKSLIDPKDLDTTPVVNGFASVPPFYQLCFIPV
Apoptosis regulator Bcl-2 (Homo sapiens), sequence (P10415 whole entry, looked up): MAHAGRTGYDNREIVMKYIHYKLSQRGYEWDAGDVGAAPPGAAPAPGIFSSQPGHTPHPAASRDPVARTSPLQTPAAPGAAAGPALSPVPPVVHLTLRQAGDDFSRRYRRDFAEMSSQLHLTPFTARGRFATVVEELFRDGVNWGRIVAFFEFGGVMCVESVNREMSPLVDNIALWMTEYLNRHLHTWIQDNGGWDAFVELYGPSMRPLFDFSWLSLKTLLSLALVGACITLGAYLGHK

Take `Cc1ccc(N)cc1`: the result (with BCL2L11 (gene 10018); in assay [1]; in assay [2]; in assay [3]; with Caspase-3 (Homo sapiens); in assay [4]) was inactive. In addition, the call (in assay [5]; in [6]; in assay [8]; with CYP2C8 (gene 1558); with CYP2C9 (gene 1559); with CYP2E1 (gene 1571)) was inactive. Besides, the call (with CYP4A11 (gene 1579); in assay [9]; in assay [10]; in [11]; in assay [12]; in assay [13]) was inactive. The outcome in assay [14] was inactive. The AC50 (as a rule, the concentration giving half of the maximal activity seen) in assay [7] was 16.5 µM (active).

As for `[Cl-].[Cl-].[Hg+2]`, the molecule was called inactive (with BCL2L11 (gene 10018); in assay [1]; in [2]; in [3]; in the assay with Caspase-3 (Homo sapiens); in assay [4]). For the same molecule, the outcome (in [6]; in [7]; in assay [8]; with CYP2C8 (gene 1558); in the assay with CYP2C9 (gene 1559); in the assay with CYP2E1 (gene 1571)) was inactive. Moreover, the outcome (with CYP4A11 (gene 1579); in assay [9]; in [10]; in assay [11]; in [12]; in assay [13]) was inactive. The result in [14] was inactive. Further, in assay [5], the half-maximal activity concentration (AC50) is 50 µM (active).

As for `COc1cc(C=O)cc2c1[C@H](COC(N)=O)[C@]1(OC(C)=O)ON2C[C@H]2[C@@H]1N2C(C)=O`, the AC50 is 1.29 µM (active) in the assay with BCL2L11 (gene 10018); 0.316 µM (active) in assay [1]; 3.89 µM (active) in [6]; 73.4 µM (active) in assay [7]; 0.804 µM (active) in assay [8]; 0.5 µM (active) with CYP2C8 (gene 1558). For the same molecule, the AC50 with CYP2C9 (gene 1559) is 24.2 µM (active); with CYP4A11 (gene 1579), 0.5 µM (active); in assay [10] it was 15.8 µM (active); in assay [12] it was 88.8 µM (active). Moreover, the molecule was classed as inactive (in [2]; in assay [3]; in the assay with Caspase-3 (Homo sapiens); in assay [4]; in [5]; in the assay with CYP2E1 (gene 1571)). Besides, the call in [9], in assay [11], in [13] and in assay [14] was inactive.

(Values after PubChem BioAssay (EPA / NIEHS).)
